From article PMC7862700, “An all-to-all approach to the identification of sequence-specific readers for epigenetic DNA modifications on cytosine”

Columns and labels:
Assay in all cases: DAPPL (digital affinity profiling via proximity ligation, sequencing); 10 mM Tris-HCl pH 7.5, 50 mM NaCl, 1 mM DTT, 4% glycerol, room temperature, 30 min; GST-TFs on glutathione beads, 16-mer random dsDNA library, 0.1% formaldehyde crosslink after washing; high values mean tight binding
FEV = target: T1, FEV (Homo sapiens, UniProt Q99581 1-238); conditions: protein: recombinant; tags: N-terminal GST; dsDNA, one strand shown
T1 sequence: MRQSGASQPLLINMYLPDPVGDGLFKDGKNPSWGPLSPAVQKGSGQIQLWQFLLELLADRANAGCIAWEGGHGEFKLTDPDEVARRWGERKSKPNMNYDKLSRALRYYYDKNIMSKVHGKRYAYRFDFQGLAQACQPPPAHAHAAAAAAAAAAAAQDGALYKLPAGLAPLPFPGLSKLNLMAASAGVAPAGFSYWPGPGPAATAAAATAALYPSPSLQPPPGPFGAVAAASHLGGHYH
How it was run: (§1)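 Pools of DNA-barcoded human transcription factors, expressed in yeast as GST fusions on glutathione beads and combined with a tag-only sample, were incubated with 200 nmole of a 16-mer random double-stranded DNA library. Incubation took 30 min at room temperature in Tris/NaCl/DTT/glycerol buffer and was followed by washing, 0.1% formaldehyde crosslinking, proximity ligation (BsaI/T4 ligase, 1 h, 37 °C), PCR amplification and sequencing on an Illumina NextSeq500. Binding signal is the ratio of a hexamer's read frequency for a factor to its frequency for the tag-only sample.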

ETV5 = ETV5 (Homo sapiens, UniProt P41161 1-510); conditions: protein: recombinant; tags: N-terminal GST; dsDNA, one strand shown
Sequence of ETV5 (P41161 whole entry): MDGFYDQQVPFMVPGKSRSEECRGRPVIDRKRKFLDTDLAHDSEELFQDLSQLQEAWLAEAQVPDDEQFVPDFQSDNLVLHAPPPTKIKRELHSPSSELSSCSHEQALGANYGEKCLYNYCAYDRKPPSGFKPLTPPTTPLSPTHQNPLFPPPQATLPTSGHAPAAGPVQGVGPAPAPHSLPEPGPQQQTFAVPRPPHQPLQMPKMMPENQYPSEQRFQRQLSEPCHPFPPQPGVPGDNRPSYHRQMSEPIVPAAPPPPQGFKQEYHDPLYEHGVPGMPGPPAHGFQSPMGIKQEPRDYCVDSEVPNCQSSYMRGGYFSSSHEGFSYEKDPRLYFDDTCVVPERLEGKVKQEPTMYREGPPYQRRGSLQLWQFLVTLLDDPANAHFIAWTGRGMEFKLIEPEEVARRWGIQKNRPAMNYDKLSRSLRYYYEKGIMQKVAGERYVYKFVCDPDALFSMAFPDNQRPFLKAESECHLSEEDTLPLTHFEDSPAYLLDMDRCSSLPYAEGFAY
How it was run: as §1

HSF1 = HSF1 (Homo sapiens, UniProt Q00613 1-529); conditions: protein: recombinant; tags: N-terminal GST; chain copies: 3; dsDNA, one strand shown
Sequence of HSF1 (Q00613 whole entry): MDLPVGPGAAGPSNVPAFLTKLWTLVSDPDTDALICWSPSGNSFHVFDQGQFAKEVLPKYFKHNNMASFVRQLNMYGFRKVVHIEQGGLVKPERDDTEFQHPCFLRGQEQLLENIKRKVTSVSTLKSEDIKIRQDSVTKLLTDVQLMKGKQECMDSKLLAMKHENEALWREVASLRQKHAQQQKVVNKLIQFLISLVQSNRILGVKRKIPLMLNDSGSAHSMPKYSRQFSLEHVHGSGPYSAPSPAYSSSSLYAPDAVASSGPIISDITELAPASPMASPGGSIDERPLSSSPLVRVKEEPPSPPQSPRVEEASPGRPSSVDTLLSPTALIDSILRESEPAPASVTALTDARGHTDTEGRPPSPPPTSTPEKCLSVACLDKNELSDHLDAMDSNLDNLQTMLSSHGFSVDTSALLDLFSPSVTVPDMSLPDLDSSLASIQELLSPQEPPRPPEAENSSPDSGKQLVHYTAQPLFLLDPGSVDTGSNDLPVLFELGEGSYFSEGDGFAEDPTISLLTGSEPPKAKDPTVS
How it was run: as §1

SPIC = target: T2, SPIC (Homo sapiens, UniProt Q8N5J4 1-248); conditions: protein: recombinant; tags: N-terminal GST; dsDNA, one strand shown
T2 sequence: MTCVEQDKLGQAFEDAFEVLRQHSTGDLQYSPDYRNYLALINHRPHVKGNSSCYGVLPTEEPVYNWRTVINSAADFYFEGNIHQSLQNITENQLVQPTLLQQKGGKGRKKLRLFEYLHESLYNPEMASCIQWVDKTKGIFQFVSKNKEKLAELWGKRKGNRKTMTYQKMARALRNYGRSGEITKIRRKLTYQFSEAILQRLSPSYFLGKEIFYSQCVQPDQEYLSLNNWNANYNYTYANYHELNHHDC
How it was run: as §1

ELF4 = ELF4 (Homo sapiens, UniProt Q99607 1-663); conditions: protein: recombinant; tags: N-terminal GST; dsDNA, one strand shown
Sequence of ELF4 (Q99607 whole entry): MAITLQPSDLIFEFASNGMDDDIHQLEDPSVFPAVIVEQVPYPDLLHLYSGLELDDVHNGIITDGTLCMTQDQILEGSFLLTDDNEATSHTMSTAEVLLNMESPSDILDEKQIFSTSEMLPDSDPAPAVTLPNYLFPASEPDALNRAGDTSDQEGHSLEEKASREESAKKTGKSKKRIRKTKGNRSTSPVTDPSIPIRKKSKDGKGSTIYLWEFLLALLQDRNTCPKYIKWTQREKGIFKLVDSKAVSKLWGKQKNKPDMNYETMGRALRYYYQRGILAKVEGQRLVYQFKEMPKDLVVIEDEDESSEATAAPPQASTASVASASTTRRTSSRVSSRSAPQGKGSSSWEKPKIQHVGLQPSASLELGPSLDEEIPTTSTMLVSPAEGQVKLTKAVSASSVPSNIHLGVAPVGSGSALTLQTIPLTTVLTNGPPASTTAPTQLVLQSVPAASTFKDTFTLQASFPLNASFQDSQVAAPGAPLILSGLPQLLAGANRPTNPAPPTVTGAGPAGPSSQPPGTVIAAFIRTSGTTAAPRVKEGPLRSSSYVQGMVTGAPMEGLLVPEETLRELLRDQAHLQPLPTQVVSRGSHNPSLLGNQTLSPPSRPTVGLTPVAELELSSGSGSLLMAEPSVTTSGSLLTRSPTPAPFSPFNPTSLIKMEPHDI
How it was run: as §1

ELK4 = target: T3, ELK4 (Homo sapiens, UniProt P28324-2 1-405); conditions: protein: recombinant; tags: N-terminal GST; dsDNA, one strand shown
T3 sequence: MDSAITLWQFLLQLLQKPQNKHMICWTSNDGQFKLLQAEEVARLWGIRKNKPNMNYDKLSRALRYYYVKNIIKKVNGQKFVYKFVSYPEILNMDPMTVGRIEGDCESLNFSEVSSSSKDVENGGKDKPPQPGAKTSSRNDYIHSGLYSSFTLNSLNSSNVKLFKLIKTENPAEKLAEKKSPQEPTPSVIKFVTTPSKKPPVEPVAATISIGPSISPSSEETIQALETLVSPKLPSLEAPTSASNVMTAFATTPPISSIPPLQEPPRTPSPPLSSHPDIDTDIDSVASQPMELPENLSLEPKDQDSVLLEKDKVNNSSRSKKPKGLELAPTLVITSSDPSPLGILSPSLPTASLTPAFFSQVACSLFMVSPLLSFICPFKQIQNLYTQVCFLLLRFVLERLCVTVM
How it was run: as §1

ETV2 = target: T4, ETV2 (Homo sapiens, UniProt O00321 1-342); conditions: protein: recombinant; tags: N-terminal GST; dsDNA, one strand shown
T4 sequence: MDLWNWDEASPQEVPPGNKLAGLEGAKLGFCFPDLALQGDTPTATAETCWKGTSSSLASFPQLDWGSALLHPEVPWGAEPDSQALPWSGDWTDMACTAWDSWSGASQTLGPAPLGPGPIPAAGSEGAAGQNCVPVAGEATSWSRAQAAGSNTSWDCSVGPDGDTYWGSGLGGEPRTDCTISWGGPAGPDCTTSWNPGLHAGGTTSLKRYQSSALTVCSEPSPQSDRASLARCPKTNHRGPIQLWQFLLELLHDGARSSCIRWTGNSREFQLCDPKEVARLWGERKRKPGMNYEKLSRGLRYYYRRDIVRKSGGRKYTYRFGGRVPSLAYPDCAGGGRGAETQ
How it was run: as §1

ELF3 = target: T5, ELF3 (Homo sapiens, UniProt P78545 1-371); conditions: protein: recombinant; tags: N-terminal GST; dsDNA, one strand shown
T5 sequence: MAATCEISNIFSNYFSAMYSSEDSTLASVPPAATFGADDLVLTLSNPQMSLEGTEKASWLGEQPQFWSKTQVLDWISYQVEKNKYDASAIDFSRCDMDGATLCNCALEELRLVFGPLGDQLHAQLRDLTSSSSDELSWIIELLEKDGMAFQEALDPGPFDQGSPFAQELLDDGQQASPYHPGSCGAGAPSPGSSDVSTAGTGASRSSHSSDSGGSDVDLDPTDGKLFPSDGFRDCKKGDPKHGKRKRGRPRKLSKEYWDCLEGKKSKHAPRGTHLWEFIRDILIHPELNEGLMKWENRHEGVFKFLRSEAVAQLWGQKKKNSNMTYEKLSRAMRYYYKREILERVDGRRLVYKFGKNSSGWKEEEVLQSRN
How it was run: as §1

CRX = CRX (Homo sapiens, UniProt O43186 1-299); conditions: protein: recombinant; tags: N-terminal GST; dsDNA, one strand shown
Sequence of CRX (O43186 whole entry): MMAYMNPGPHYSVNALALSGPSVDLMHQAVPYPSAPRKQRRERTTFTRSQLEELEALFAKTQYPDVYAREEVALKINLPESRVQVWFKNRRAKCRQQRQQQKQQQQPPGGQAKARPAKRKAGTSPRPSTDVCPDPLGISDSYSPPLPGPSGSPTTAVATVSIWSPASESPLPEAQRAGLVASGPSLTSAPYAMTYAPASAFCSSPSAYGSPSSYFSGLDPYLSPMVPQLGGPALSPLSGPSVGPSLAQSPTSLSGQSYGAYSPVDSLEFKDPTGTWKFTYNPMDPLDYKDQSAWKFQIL
How it was run: as §1

ETV1 = ETV1 (Homo sapiens, UniProt P50549 1-477); conditions: protein: recombinant; tags: N-terminal GST; dsDNA, one strand shown
Sequence of ETV1 (P50549 whole entry): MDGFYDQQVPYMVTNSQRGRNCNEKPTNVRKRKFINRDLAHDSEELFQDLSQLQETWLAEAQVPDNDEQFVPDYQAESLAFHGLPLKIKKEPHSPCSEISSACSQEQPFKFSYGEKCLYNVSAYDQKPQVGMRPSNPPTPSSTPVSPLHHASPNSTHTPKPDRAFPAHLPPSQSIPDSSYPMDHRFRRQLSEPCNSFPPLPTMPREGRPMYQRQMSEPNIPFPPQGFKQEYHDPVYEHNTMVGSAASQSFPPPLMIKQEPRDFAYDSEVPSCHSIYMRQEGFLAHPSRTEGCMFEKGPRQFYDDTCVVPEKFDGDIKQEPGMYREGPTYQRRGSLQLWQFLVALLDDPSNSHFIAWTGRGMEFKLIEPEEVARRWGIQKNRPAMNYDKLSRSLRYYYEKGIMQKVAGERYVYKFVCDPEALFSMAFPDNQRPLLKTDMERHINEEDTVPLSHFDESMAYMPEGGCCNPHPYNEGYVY
How it was run: as §1

ACTTCC
binding signal (FEV): 12.4 fold enrichment (6-mer frequency, TF over GST control)
binding signal (ETV5): 8.86 fold enrichment (6-mer frequency, TF over GST control)
binding signal (HSF1): 1.55 fold enrichment (6-mer frequency, TF over GST control)
binding signal (SPIC): 8.15 fold enrichment (6-mer frequency, TF over GST control)
binding signal (ELF4): 7.63 fold enrichment (6-mer frequency, TF over GST control)
binding signal (ELK4): 6.63 fold enrichment (6-mer frequency, TF over GST control)
binding signal (ETV2): 8.23 fold enrichment (6-mer frequency, TF over GST control)
binding signal (ELF3): 7.67 fold enrichment (6-mer frequency, TF over GST control)
binding signal (CRX): 1.21 fold enrichment (6-mer frequency, TF over GST control)
binding signal (ETV1): 8.66 fold enrichment (6-mer frequency, TF over GST control)
